Results filed as inconclusive are left out. Activity calls are given as the source filed them. How the source made its calls: active means hit-call score of the fitted dose curve at least 0.9, where 1 is the maximum; inconclusive means response in the unintended direction; inactive means score below 0.9.

A word on the AC50: it is the concentration at which the activity in the assay is half-maximal.

Read-out in the test: sulfotransferase (SULT2A), SULT2A1 (gene 6822)
Nature of the test: CLD_SULT2A_24hr: CellzDirect (CLD) Gene Expression Assay for sulfotransferase (SULT2A) at 24 hours (AID 2283694).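 On AC50: potency for increased SULT2A1 mRNA level as induction over DMSO baseline.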 On the procedure: CLD_24hr is a cell-based, multiplexed-readout assay that uses hepatocyte, a human liver primary cell, with measurements taken at 24 hours after chemical dosing in a 96-well plate.CLD_SULT2A_24hr is one of 16 assay component(s) measured or calculated from the CLD_24hr assay. It is designed to make measurements of mRNA induction, a form of inducible reporter, as detected with chemiluminescence signals by Quantitative Nuclease Protection Assay (qNPA) technology.Data from the assay component CLD_SULT2A_24hr was analyzed at the endpoint, CLD_SULT2A_24hr, in the positive analysis fitting direction relative to DMSO as the negative control and baseline of activity. Using a type of inducible reporter, gain-of-signal activity can be used to understand changes in the reporter gene as they relate to the gene SULT2A1. Furthermore, this assay endpoint can be referred to as a primary readout. To generalize the intended target to other relatable targets, this assay endpoint is annotated to the transferase intended target family, where subfamily is sulfotransferase.
Human hepatocyte cultures were treated daily for two consecutive days with fresh dosing solutions containing appropriate concentrations of the 320 ToxCast chemicals (chemical identities were blinded to CellzDirect and other ToxCast collaborators), vehicle control (0.2% DMSO), and positive control inducers as summarized in Table 1. Due to the large number of treatment groups and chemicals examined, the ToxCast chemicals were divided into two groups (spanning two independent cultures of hepatocytes from separate donor preparations (Hu778: ToxCast plates 1 and 2; Hu776: ToxCast plates 3 and 4). Each preparation of human hepatocyte cultures was treated with respective vehicle control, medium only control, set of six positive controls/reference chemicals for the five hepatic receptor pathways, and a subset of eight of the ToxCast chemicals (indoxacarb, pyrithiobac-sodium, norflurazon, cyhalofop-butyl, methomyl, thiram, acetochlor, and propiconazole). These replicate data, coupled with internal replicates designed within the blinded ToxCast chemical library, provided additional data to evaluate interindividual differences between hepatocyte preparations and their potential impact on chemical profiles.Cell morphology and integrity were evaluated using phase-contrast microscopy as an indicator of hepatocyte cell health (Tyson & Green, 1987). Cultures for each treatment group (i.e., media, vehicle [0.2% DMSO], positive control inducers [multiple concentrations], and the ToxCast chemicals [multiple concentrations]) were observed and cell morphology was assessed relative to vehicle control cultures at each harvest time point (0, 6, 24, or 48 h). […] Images were evaluated at the conclusion of the study to assess changes in cell integrity and account for the effects of chemical exposure on uncharacteristic changes in concentration-dependent gene expression profiles. The results from these determinations of apparent cytotoxicity were annotated (yes/no) alongside the corresponding qNPA data for reference.At the conclusion of each treatment period, hepatocyte cultures (96-well) were washed with 1 volume of HBSS, lysed by addition of 25 ul ArrayPlate lysis buffer (HTG, Tucson, AZ), and 70 ul/well of Denaturation Oil, denatured by incubation at 95C for 10 min, and frozen at approximately -70C until analysis by nuclease protection assay (qNPA) (Roberts et al., 2007). For qNPA analysis, cell lysates were thawed at 50C for approximately 30 min, qNPA probes were added, and samples were incubated at 95C for 10 min to begin the detection process by denaturing the target RNA, dissociating the duplexes and secondary structure hybridization. At the conclusion of the hybridization period, S1 nuclease reagent was added to each sample to digest all nonprotected nucleotides at 50C for 60-90 min. […]
Regarding `CC1COC(Cn2cncn2)(c2ccc(Oc3ccc(Cl)cc3)cc2Cl)O1` (configuration not stated), the compound was classed as inactive. For `CCCCNC(=O)OCC#CI`, the call was inactive.

For the compound `O=C(O)COc1nc(Cl)c(Cl)cc1Cl`, the outcome was inactive. `CCOC(=O)C(Cl)Cc1cc(-n2nc(C)n(C(F)F)c2=O)c(F)cc1Cl` (configuration not stated): the outcome was inactive. In the case of `CCNc1nc(Cl)nc(NCC)n1`, the compound was called inactive.

In the case of `CCON=C(CC)C1=C(O)CC(c2c(C)cc(C)cc2C)CC1=O` (configuration not stated), the result was inactive. In the case of `COC(=O)N(OC)c1ccccc1COc1ccn(-c2ccc(Cl)cc2)n1`, the compound was called inactive. For `CCc1nn(C)c(C(=O)NCc2ccc(C(C)(C)C)cc2)c1Cl`, the AC50 is 3.71 µM (active).

Consider `CO/C=C(/C(=O)OC)c1ccccc1Oc1cc(Oc2ccccc2C#N)ncn1`, for which the compound was classed as inactive. Same read-out and setting: for `O=C(O)c1nc(Cl)ccc1Cl` the value was “inactive”; for `CCOc1cc(Oc2ccc(C(F)(F)F)cc2Cl)ccc1[N+](=O)[O-]`, “inactive”. On to `N#Cc1nn(-c2c(Cl)cc(C(F)(F)F)cc2Cl)c(N)c1S(=O)C(F)(F)F` (configuration not stated), for which the AC50 is 2.43 µM (active). On to `CCOP(=S)(OCC)SCn1c(=O)oc2cc(Cl)ccc21`, for which the compound was classed as inactive.

As for `COP(=S)(OC)Oc1nc(Cl)c(Cl)cc1Cl`, the compound was called inactive. As for `COC(=O)c1ccccc1C(=O)OC`, the outcome was inactive. In the case of `C=CC1(C)OC(=O)N(c2cc(Cl)cc(Cl)c2)C1=O` (configuration not stated), the call was inactive. Still for that read-out and setting: the value for `CCCCOC(=O)c1ccccc1C(=O)OCCCC` was “inactive”; that for `C=CCC1=C(C)[C@@H](OC(=O)[C@@H]2[C@@H](C=C(C)C)C2(C)C)CC1=O` was “inactive”; that for `COc1nc(C)nc(NC(=O)NS(=O)(=O)c2ccccc2CCC(F)(F)F)n1` was “inactive”.

As to `N#CC(CCc1ccc(Cl)cc1)(Cn1cncn1)c1ccccc1` (configuration not stated), the call was inactive. Consider `CC(C)(C)c1ccc(CSc2cnn(C(C)(C)C)c(=O)c2Cl)cc1`, for which the half-maximal activity concentration (AC50) is 20 µM (active).

As for `COc1ccc(C(c2ccc(OC)cc2)C(Cl)(Cl)Cl)cc1`, the compound was classed as inactive. On the same count and under the same terms, for `COC(=O)C(C)Oc1ccc(Oc2ccc(Cl)cc2Cl)cc1` (configuration not stated) the value was “inactive”.

On to `CCCN(CCC)c1c([N+](=O)[O-])cc(S(N)(=O)=O)cc1[N+](=O)[O-]`, for which the AC50 was 20 µM (active).

For `CCOC(=O)CC(SP(=S)(OC)OC)C(=O)OCC` (configuration not stated), the compound was classed as inactive. For `N#Cc1cc(Br)c(O)c(Br)c1`, the call was inactive.

Take `CC(C)Oc1cc(-n2nc(C(C)(C)C)oc2=O)c(Cl)cc1Cl`: the outcome was inactive.

Regarding `OC(c1ccc(Cl)cc1)(c1cncnc1)c1ccccc1Cl` (configuration not stated), the compound was called inactive. As for `CCCCC(CC)COC(=O)c1ccccc1C(=O)OCC(CC)CCCC` (configuration not stated), the result was inactive.

`COc1cnc(OC)n2nc(NS(=O)(=O)c3c(OCC(F)F)cccc3C(F)(F)F)nc12`: the outcome was inactive. Still for that read-out and setting: the value for `CCCC1COC(Cn2cncn2)(c2ccc(Cl)cc2Cl)O1` (configuration not stated) was “inactive”; that for `Cc1ccc(-c2c(Cl)nc(C#N)n2S(=O)(=O)N(C)C)cc1` was “inactive”. Turning to `COc1nc(C)nc(NC(=O)NS(=O)(=O)c2ccccc2Cl)n1`, the compound was classed as inactive. Turning to `CNC(=S)S`, the result was inactive. The same measure, in the same setting: the value for `COC(=O)C=C(C)OP(=O)(OC)OC` was “inactive”; that for `CCNc1nc(Cl)nc(NC(C)C)n1` was “inactive”. The same measure, in the same setting: for `C#CCOS(=O)OC1CCCCC1Oc1ccc(C(C)(C)C)cc1` (configuration not stated) the value was “inactive”.

For the origin of these results see PubChem BioAssay (EPA / NIEHS).
